This is an account of results in PubChem BioAssay AID887 (National Center for Advancing Translational Sciences (NCATS), 2007).

“And” between values parts separate entries of the source, which are not always exact repeats. Identical values can stand only once. Out of some 74,000 compounds screened, about 1,100 (1.5%) were called active. A call without a number means that no potency is given here. Roughly 5% stayed inconclusive and do not appear here. The sample holds actives, similar compounds and a random draw of the others, so the mix is not that of the screen. A number with no mark means an inactive call. Calls come from the whole dose curve; as a rule, active = well fitted inhibition curve with a large enough effect; inconclusive = small, poorly fitted or top-dose-only effect; inactive = no such curve, though single readings can be large or run the other way.
Potency is the fitted concentration of half-maximal effect.

Sequence of Polyunsaturated fatty acid lipoxygenase ALOX15 (Homo sapiens) (P16050 whole entry, looked up): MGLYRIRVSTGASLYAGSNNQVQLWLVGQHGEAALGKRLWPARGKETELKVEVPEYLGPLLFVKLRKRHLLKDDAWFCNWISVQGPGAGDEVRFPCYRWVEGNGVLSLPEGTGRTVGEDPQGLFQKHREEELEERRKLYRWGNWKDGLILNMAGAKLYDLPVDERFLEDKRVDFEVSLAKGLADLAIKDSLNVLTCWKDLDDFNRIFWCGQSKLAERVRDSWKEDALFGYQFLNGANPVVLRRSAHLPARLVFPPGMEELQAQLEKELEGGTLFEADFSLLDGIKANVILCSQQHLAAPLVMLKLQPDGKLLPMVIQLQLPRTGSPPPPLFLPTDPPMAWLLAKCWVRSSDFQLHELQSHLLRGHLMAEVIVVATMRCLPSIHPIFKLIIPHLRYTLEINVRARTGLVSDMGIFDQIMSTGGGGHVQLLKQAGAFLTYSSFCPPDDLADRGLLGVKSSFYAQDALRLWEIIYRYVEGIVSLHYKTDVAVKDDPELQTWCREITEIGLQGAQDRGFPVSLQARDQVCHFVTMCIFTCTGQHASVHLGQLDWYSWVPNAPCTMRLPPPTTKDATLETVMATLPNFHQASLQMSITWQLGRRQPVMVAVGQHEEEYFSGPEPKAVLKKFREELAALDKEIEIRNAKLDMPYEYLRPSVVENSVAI

This assay has as its target Polyunsaturated fatty acid lipoxygenase ALOX15 (Homo sapiens) (UniProt P16050). Nature of the assay: qHTS Assay for Inhibitors of 15-hLO (15-human lipoxygenase). Note: nearly all actives have a fitted effect of over 55% in size. The following applies: purified 15hLO-1, xylenol orange hydroperoxide absorbance; series mostly up to 57.1 µM. An outline of the steps: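 Quantitative HTS in 25 mM Hepes pH 7.5 containing 0.01% Triton X-100: human 15hLO-1 at 40 nM, arachidonic acid at 50 uM, 6 min turnover. Product quantified via ferrous oxidation/xylenol orange, 573:405 nm absorbance ratio.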
A general note: qHTS replaces the single test concentration by a dilution series.
Consider `CCOC(=O)Cn1c(N)c(C(=O)OC)sc1=S`, for which the activity change, negative = inhibition result was “inactive”. In the case of `CS(=O)(=O)N1CCC2(CC1)CN(Cc1ccccc1)C2`, the activity change, negative = inhibition entry was “inactive”. `Oc1ccc2c(c1)OCC1c3cc4c(cc3OC21)OCO4` (configuration not stated): the activity change, negative = inhibition entry was “inactive”. `Cc1cc(C(=O)Nc2c(C)n(C)n(-c3ccccc3)c2=O)cs1`: the Potency is 1.58 µM (active). Regarding `O=C(NCCc1ccc2c(c1)OCCO2)c1cc2ccccc2o1`, the activity change, negative = inhibition entry was “inactive”. Still for that read-out and setting: to `Cc1csc(-c2nc3ccccc3n2C)n1` belongs -12.9% [at 25.6 µM]; to `COc1c(C)cccc1C(=O)Nc1cc(Cl)ccc1N1CCOCC1`, “inactive”; to `CCCCOCCCNC(=O)c1ccccc1OCC`, 2.13% [at 11.4 µM].

As to `CN(C(=O)CN(CCO)CC(=O)N(C)C(C)(C)Cc1ccccc1)C(C)(C)Cc1ccccc1`, the activity change, negative = inhibition entry was “inactive”. Same read-out and setting: the value for `COc1cc(C(=O)Nc2oc(-c3ccccc3)c(-c3ccccc3)c2C#N)cc(OC)c1OC` was “inactive”; that for `COC(=O)C1=C(C)Nc2ncnn2C1c1ccco1` (configuration not stated) was “inactive”. On the same count and under the same terms, to `CCc1ccc2oc(-c3ccc(N)cc3)nc2c1` belongs “inactive”. As to `COCCCn1c(CCC(=O)O)ccc1-c1ccc(F)cc1`, the Potency is 15.8 µM (active). In the case of `CCCc1[nH]nc2c1C(c1ccc(Br)s1)C(C#N)=C(N)O2` (configuration not stated), the Potency is 15.8 µM (active).

For `COCCCNC(=O)c1c(F)c(F)c(F)c(F)c1F`, the activity change, negative = inhibition result was “inactive”. On the same count and under the same terms, to `Cn1c(=O)n2n(c1=O)[C@H]1[C@H](O)[C@H]3O[C@H]3C(=O)[C@H]1CC2` belongs -1.89% [at 11.4 µM]; to `Nc1nc2[nH]c(=O)c(=O)[nH]c2c(=O)[nH]1`, “inactive”.

With `CC(C)Cn1c(CCC(=O)O)ccc1-c1cccs1`, the activity change, negative = inhibition result was “inactive”. As to `O=C1NS(=O)(=O)c2ccccc21`, the activity change, negative = inhibition result is “inactive”. On to `CC(CCC(=O)O)C1CCC2C3C(O)C[C@@H]4CC(O)CC[C@@]4(C)C3CC[C@@]12C` (some centres not stated), for which the activity change, negative = inhibition result was “inactive”.

Regarding `CCCSC1=C(C#N)C(c2ccccc2C)C(C(=O)OC)C(=O)N1` (configuration not stated), the Potency is 12.6 µM (active). As for `c1ccc(CSc2nnc(-c3ccco3)c(-c3ccco3)n2)cc1`, the Potency was 6.31 µM (active). In the case of `CC(=O)N1CCN(c2ccc(NCc3ccc(C(C)C)cc3)cc2)CC1`, the Potency was 12.6 µM (active). As for `COc1ccc(OC)c(Nc2nc(-c3ccc(O)c(O)c3)cs2)c1`, the Potency was 0.126 µM (active). For the compound `c1cnn(-c2cc(N3CCOCC3)ncn2)c1`, the activity change, negative = inhibition result is “inactive”. On to `COc1ccc(-c2nnc(SC(C)C#N)o2)cc1` (configuration not stated), for which the activity change, negative = inhibition result is “inactive”. The same measure, in the same setting: the value for `Nc1ncn(C2OC(CO)C(O)C2O)c(=O)n1` (configuration not stated) was “inactive”. Still for that read-out and setting: the value for `C#CCC(C(=O)OC)(C(=O)OC)C(C[N+](=O)[O-])c1ccccc1` (configuration not stated) was -3.59% [at 11.4 µM]. On the same count and under the same terms, the value for `COc1ccc(Oc2ncc3nc(C)c(=O)n(-c4ccccc4)c3n2)cc1` was “inactive”; that for `O=C(c1ccco1)N1CCC2(CC1)CCN(c1ncccn1)CC2` was “inactive”. As to `CCOC(=O)CSC1=C(C#N)C(c2ccco2)C(C(=O)OCc2ccccc2)=C(C)N1` (configuration not stated), the activity change, negative = inhibition result was “inactive”. Turning to `COc1ccc(-c2nnc(SC(=O)N3c4ccccc4Sc4ccccc43)o2)cc1`, the Potency is 3.16 µM (active). In the case of `COC(=O)CC1C(C)(C)C(OC(C)=O)C2CC3=C4CC(=O)OC(c5ccoc5)[C@]4(C)CCC3[C@@]1(C)C2=O` (some centres not stated), the activity change, negative = inhibition result was “inactive”.

As for `CN1CCC(CNC(=O)c2ccc(-n3c(=O)c(=O)[nH]c4ccccc43)cc2)CC1`, the activity change, negative = inhibition entry is “inactive”. As to `CC1O[C@@H](Oc2c(-c3ccc(O)c(O)c3)oc3cc(O)cc(O)c3c2=O)C(O)C(O)C1O` (some centres not stated), the activity change, negative = inhibition entry is “inactive”. Same read-out and setting: the value for `O=C(Nn1cnc2ccccc2c1=O)c1ccc(F)cc1Cl` was “inactive”; that for `Cc1c(NC(=O)c2cccnc2)c(=O)n(-c2ccccc2)n1C` was “inactive”. In the case of `C=C(C)C1CC=C(CO)CC1` (configuration not stated), the Potency is 12.6 µM (active). Take `COC(=O)c1ccc2c(=O)n(CC3CCCO3)c(=S)[nH]c2c1` (configuration not stated): the activity change, negative = inhibition entry was “inactive”. On to `CC(=O)OCC(=O)[C@@]1(O)CCC2C3CCC4=CC(=O)CC[C@]4(C)C3C(=O)C[C@]21C` (some centres not stated), for which the activity change, negative = inhibition entry is “inactive”. On the same count and under the same terms, to `C=CCSc1nc2c(c(=O)[nH]1)C(C(C)C)C(C#N)=C(N)O2` (configuration not stated) belongs “inactive”; to `COC(=O)NC(c1ccccc1)[C@]1(C(C)=O)CCCC1=O` (some centres not stated), 9.57% [at 11.4 µM]; to `COC(=O)Cc1csc(Nc2c(C)n(C)n(-c3ccccc3)c2=O)n1`, “inactive”. As for `CCCS(=O)(=O)C(=C1Nc2ccccc2N1)S(=O)(=O)CCC`, the activity change, negative = inhibition entry was “inactive”.

For the compound `CC1(C)OC2CC3C4CCC5=CC(=O)CCC5(C)C4(F)C(O)CC3(C)[C@]2(C(=O)CCl)O1` (some centres not stated), the activity change, negative = inhibition result is “inactive”. The same measure, in the same setting: the value for `COc1ccc(CC(=O)Nc2ccc(-c3nnc(-c4ccccc4)o3)cc2)cc1` was “inactive”; that for `CC(C)NC(=O)N1CCC2(CC1)CCN(C(=O)c1cccn1C)CC2` was “inactive”.

On to `Cc1c(NC(=O)C(C)OC(=O)c2cc3c4ccccc4n(C)c3s2)c(=O)n(-c2ccccc2)n1C` (configuration not stated), for which the Potency was 31.6 µM (active). Take `OCCCNC(c1ccccc1)c1ccc(O)cc1` (configuration not stated): the activity change, negative = inhibition entry was “inactive”. Still for that read-out and setting: the value for `COc1cc(OC)c2c(c1Cl)OC1(C2=O)C(O)=CC(=O)CC1C` (configuration not stated) was “inactive”.

`C/C(O)=C\c1nc(=O)c2c(C)cc(C)nc2n1-c1ccccc1`: the activity change, negative = inhibition entry is “inactive”. Consider `Cc1ccc(C(C(=O)NC2CCCCC2)N(C(=O)c2csnn2)C2CC2)o1` (configuration not stated), for which the activity change, negative = inhibition entry is “inactive”. Same read-out and setting: the value for `COC(=O)C1=C(C)N(Cc2ccccc2)C2=C3C(=O)N(c4ccccc4)C(=O)C3[C@@](O)(C(=O)OC)C(=O)N2C1c1ccccc1` (some centres not stated) was 4.96% [at 11.4 µM] and 4.92% [at 11.4 µM]; that for `COc1ccc2[nH]cc(CCNc3ncnc4ccc(-c5ccc(C(=O)N(C)C)cc5)cc34)c2c1` was “inactive”. Same read-out and setting: the value for `Nc1ncnc2c1ncn2C1CC(O)C(CO)O1` (configuration not stated) was “inactive”. For `CCCCCCCCCc1ccc(OCCOCCOCCOCCOCCOCCOCCOCCOCCO)cc1`, the activity change, negative = inhibition result is “inactive”.

On to `CN1CC(=O)N=C1N`, for which the activity change, negative = inhibition result was “inactive”. On the same count and under the same terms, the value for `CC1CC[C@@]23CCC4(C)[C@@]5(C)CCC6C(C)(C)C(O)CC[C@@]6(C)C5C=C[C@@]4(OC2=O)C3C1C` (some centres not stated) was “inactive”; that for `Cc1cccc(-c2cc(=O)c3cc(C)ccc3o2)c1` was “inactive”; that for `Cc1ccc2oc(=O)ccc2c1` was “inactive”. For the compound `COc1c2c(cc3occ(-c4ccc5c(c4)OCO5)c(=O)c13)OC(C)(C)C=C2`, the activity change, negative = inhibition result was “inactive”. Take `C=CCn1c(SCC(=O)Nc2nc3ccccc3s2)nnc1-c1ccccc1O`: the Potency is 25.1 µM (active).
